Substitutions are numbered along the chain they refer to.

Results on 21 sequences are retold here after paper PMC5700166.

Holding throughout (experiment): protein-binding microarray (PBM); PBM: ~300 nM protein, 6 mM HEPES pH 7.8, 80 mM KCl, 0.5 mM EDTA, 0.5 mM EGTA, 6% glycerol, 35 ng/ul poly-dIdC, 1% milk, 1 h, room temperature; Ap Aiptasia and Nv Nematostella (sea anemones) / Co Capsaspora / Aq Amphimedon (sponge) / Dm Drosophila / Hu human; RHD is the Rel homology domain; high values mean tight binding
What all share (conditions): dsDNA, one strand shown

Assay [1] deals with T1, GST-Ap-NF-kB RHD (Exaiptasia pallida (Aiptasia), UniProt A0A913YAJ5 2-422).
T1 sequence: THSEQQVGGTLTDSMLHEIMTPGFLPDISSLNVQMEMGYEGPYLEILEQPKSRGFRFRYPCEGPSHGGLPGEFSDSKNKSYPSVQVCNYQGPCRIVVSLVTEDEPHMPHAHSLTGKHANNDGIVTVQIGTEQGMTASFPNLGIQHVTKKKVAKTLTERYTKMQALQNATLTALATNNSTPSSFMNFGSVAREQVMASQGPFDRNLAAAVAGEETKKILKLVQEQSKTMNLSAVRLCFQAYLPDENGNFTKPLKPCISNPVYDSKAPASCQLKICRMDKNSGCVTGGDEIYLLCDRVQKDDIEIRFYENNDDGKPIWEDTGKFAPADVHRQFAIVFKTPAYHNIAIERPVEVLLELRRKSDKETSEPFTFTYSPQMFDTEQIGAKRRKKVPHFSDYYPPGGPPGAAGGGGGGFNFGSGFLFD

In assay [2] the target is T2, GST-Nv-NF-kB (Cys allele) (Nematostella vectensis, UniProt E5G601 2-411).
T2 sequence: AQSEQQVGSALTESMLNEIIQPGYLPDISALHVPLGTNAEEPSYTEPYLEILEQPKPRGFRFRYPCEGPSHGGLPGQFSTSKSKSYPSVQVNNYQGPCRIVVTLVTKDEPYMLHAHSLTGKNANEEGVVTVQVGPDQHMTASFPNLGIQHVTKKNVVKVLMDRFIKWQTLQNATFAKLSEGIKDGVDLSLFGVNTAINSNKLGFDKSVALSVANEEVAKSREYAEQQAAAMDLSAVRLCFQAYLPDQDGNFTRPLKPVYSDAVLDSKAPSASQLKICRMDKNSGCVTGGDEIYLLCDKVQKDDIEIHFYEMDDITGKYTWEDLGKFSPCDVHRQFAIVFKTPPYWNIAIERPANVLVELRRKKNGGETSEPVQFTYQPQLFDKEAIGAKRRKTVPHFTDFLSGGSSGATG

The target of assay [3] is T3, GST-Aq-NF-kB (Amphimedon queenslandica, UniProt A9Y5G7 2-389).
T3 sequence: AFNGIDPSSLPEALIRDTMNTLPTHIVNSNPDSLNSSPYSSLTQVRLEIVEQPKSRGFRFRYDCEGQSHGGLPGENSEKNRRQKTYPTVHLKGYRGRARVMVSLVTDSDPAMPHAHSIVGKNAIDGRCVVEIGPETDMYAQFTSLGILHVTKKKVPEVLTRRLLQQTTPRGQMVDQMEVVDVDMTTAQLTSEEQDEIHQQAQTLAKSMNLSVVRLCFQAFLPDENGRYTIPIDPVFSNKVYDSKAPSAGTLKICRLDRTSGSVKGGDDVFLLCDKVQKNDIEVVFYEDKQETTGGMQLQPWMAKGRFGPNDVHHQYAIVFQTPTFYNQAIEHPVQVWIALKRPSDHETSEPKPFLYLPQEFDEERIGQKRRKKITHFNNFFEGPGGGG

For assay [4], the target named is T4, GST-Dm-Relish (Drosophila melanogaster, UniProt Q94527 99-473).
T4 sequence: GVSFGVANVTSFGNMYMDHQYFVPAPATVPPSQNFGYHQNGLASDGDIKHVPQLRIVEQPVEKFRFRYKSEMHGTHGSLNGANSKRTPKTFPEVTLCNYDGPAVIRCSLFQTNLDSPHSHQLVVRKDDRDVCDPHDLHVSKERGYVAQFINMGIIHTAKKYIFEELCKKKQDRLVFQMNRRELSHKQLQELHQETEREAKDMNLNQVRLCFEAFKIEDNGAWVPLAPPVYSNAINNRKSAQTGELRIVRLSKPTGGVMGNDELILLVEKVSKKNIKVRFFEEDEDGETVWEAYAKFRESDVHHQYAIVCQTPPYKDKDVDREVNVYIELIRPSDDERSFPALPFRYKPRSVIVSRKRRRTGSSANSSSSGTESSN

Assay [5] addresses GST-Hu-p50 (Homo sapiens, UniProt P19838 7-356).
Assay [6] concerns the target T5, GST-Co-NF-kB (Capsaspora owczarzaki, UniProt F1ARL5 200-546).
T5 sequence: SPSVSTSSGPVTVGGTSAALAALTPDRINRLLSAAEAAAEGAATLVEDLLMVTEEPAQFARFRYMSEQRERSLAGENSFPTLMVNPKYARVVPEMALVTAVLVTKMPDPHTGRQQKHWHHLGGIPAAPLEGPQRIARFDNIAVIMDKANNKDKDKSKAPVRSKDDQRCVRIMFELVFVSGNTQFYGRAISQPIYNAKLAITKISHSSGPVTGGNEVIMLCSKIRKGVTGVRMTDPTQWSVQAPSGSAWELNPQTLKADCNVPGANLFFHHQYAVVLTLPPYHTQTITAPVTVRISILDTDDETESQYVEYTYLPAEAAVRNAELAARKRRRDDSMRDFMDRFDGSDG

Assay [7] addresses T6, GST-Nv-NF-kB (Ser allele) (Nematostella vectensis, UniProt A7UNT2 2-411).
T6 sequence: T2 sequence with Q21R, C66S, S207N, E215Q, V217A, E225K, A268E, D399E

Chain of GST-Hu-p50 (P19838 7-356): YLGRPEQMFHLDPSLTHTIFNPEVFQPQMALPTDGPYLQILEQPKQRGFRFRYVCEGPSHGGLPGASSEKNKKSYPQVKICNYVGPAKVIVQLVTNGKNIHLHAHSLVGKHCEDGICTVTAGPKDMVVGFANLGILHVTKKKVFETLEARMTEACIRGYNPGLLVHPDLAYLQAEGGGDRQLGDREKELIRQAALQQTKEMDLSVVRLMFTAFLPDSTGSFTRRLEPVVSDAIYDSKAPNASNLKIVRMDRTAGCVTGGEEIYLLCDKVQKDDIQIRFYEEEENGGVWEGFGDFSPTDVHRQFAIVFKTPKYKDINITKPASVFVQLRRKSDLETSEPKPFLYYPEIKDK

“CCGATTAACATCAGGAACGTCCCTGATGTTAATCGGGTCTTGATTCGCTTGACGCTGCTG”: the values for the binding signal in assay [1], in assay [2] and in assay [3] were 3.25 z-score, 3.14 z-score and 5.01 z-score, respectively.

As to “CCGATTAACATCAGGCATGCCCCTGATGTTAATCGGGTCTTGATTCGCTTGACGCTGCTG”, the binding signal in assay [1] is 2.6 z-score; in assay [2] it was 1.59 z-score; in assay [3], 4.39 z-score.

For the sequence “CCGATTAACATCAGGACACTCCCTGATGTTAATCGGGTCTTGATTCGCTTGACGCTGCTG”, the binding signal in assay [1] was determined as 1.81 z-score; in assay [2] it was 2.51 z-score; in assay [3], 5.35 z-score.

As to “CCGATTAACATCAGGAAACAACCTGATGTTAATCGGGTCTTGATTCGCTTGACGCTGCTG”, the binding signal amounted to 1.07 z-score in assay [4], 2.89 z-score in assay [3] and 1.61 z-score in assay [5].

In the case of “CCGATTAACATCAAAATTCCGGGTGATGTTAATCGGGTCTTGATTCGCTTGACGCTGCTG”, the binding signal in assay [6] amounted to 1.33 z-score; in assay [4] it was 1.53 z-score; in assay [3], 1.67 z-score; in assay [5], 1.74 z-score.

For “CCGATTAACATCAGAAAGTTTCCTGATGTTAATCGGGTCTTGATTCGCTTGACGCTGCTG”, the values for the binding signal in assay [4], in assay [3] and in assay [5] were 1.85 z-score, 1.06 z-score and 1.69 z-score, respectively.

On to “CCGATTAACATCAGGGCATGCCCTGATGTTAATCGGGTCTTGATTCGCTTGACGCTGCTG”, for which the results for the binding signal in assay [1], in assay [2] and in assay [3] were 1.37 z-score, 1.29 z-score and 4.01 z-score, respectively.

Regarding “CCGATTAACATCAGTTGTCCCGCTGATGTTAATCGGGTCTTGATTCGCTTGACGCTGCTG”, the values for the binding signal in assay [1], in assay [2] and in assay [3] were 1.69 z-score, 1.89 z-score and 1.16 z-score, respectively.

With “CCGATTAACATCACAAAAATTCCTGATGTTAATCGGGTCTTGATTCGCTTGACGCTGCTG”, the binding signal was found to be 2.38 z-score in assay [4], 1.5 z-score in assay [3] and 1.01 z-score in assay [5].

For “CCGATTAACATCACGGAATTTCCTGATGTTAATCGGGTCTTGATTCGCTTGACGCTGCTG”, the results for the binding signal in assay [4], in assay [3] and in assay [5] were 1.89 z-score, 4.83 z-score and 1.38 z-score, respectively.

On to “CCGATTAACATCAGGCAGTTCCCTGATGTTAATCGGGTCTTGATTCGCTTGACGCTGCTG”, for which the binding signal was determined as 1.39 z-score in assay [1], 1.3 z-score in assay [2], 1.25 z-score in assay [7] and 3.41 z-score in assay [3].

On to “CCGATTAACATCAAATTTTCCGGTGATGTTAATCGGGTCTTGATTCGCTTGACGCTGCTG”, for which the binding signal in assay [7] is 1.67 z-score; in assay [4], 1.54 z-score; in assay [3] it was 2.04 z-score; in assay [5] it was 1.95 z-score.

“CCGATTAACATCAGGAGCTTCCCTGATGTTAATCGGGTCTTGATTCGCTTGACGCTGCTG”: the binding signal came out at 1.1 z-score in assay [1], 1.03 z-score in assay [2] and 3.47 z-score in assay [3].

For “CCGATTAACATCAGGAATTTTCATGATGTTAATCGGGTCTTGATTCGCTTGACGCTGCTG”, the binding signal in assay [4] worked out at 1.12 z-score; in assay [3], 1.37 z-score; in assay [5] it was 1.36 z-score.

“CCGATTAACATCAGTCCCTAAGCTGATGTTAATCGGGTCTTGATTCGCTTGACGCTGCTG”: the binding signal in assay [1] worked out at 1.75 z-score; in assay [2], 3.07 z-score; in assay [3], 4.16 z-score.

Take “CCGATTAACATCAAAAATTTCCATGATGTTAATCGGGTCTTGATTCGCTTGACGCTGCTG”: the binding signal in assay [4] amounted to 1.53 z-score; in assay [3], 1.53 z-score; in assay [5], 1.32 z-score.

Take “CCGATTAACATCAACGGGTCCCTTGATGTTAATCGGGTCTTGATTCGCTTGACGCTGCTG”: the binding signal in assay [1] is 2.6 z-score; in assay [2], 1.84 z-score; in assay [3] it was 2.73 z-score.

With “CCGATTAACATCATAGTCCCATGTGATGTTAATCGGGTCTTGATTCGCTTGACGCTGCTG”, the binding signal in assay [1] is 2.47 z-score; in assay [2], 2.41 z-score; in assay [3] it was 2.36 z-score.

As for “CCGATTAACATCAGTCCCGCACTTGATGTTAATCGGGTCTTGATTCGCTTGACGCTGCTG”, the binding signal in assay [1] amounted to 1.61 z-score; in assay [2] it was 1.95 z-score; in assay [3] it was 2.85 z-score.

For “CCGATTAACATCAGGAATTTTTATGATGTTAATCGGGTCTTGATTCGCTTGACGCTGCTG”, the binding signal is 1.94 z-score in assay [4], 1.99 z-score in assay [3] and 1.39 z-score in assay [5].

Take “CCGATTAACATCAGGAATAACCATGATGTTAATCGGGTCTTGATTCGCTTGACGCTGCTG”: the binding signal in assay [4] is 1.8 z-score; in assay [3] it was 1.32 z-score; in assay [5], 2.29 z-score.
